# HepG2 viability: qHTS for Inhibitors of TGF-b: Cytotox Counterscreen; actives 0.76% (n = 410,000); AID 588856, 2011; HepG2 CAGA-GFP viability, ATP luminescence, 18 h; Potency, µM (highest dose often 46.1 µM), inactives show at the top dose activity change, negative = cytotoxicity, usual class: cytotoxic; further: potency means the concentration at half of the fitted maximal effect
#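 HepG2 CAGA-GFP cells (1000/well, DMEM with 1% FBS) received compound, then TGF-beta at 500 pg/mL final, and were incubated 18 hours at 37 degrees C. Viability was read by CellTiter-Glo luminescence. Media-only wells were set as complete cell-killing and DMSO as no toxicity.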
# TGFb inhibitor: qHTS for Inhibitors of TGF-b; Potency, µM (titrated, usually from 46.1 µM), inactives show at the top dose activity, negative = inhibition, actives largely listed as inhibitors; HepG2 CAGA-GFP TGF-b/SMAD3 reporter, GFP fluorescence, 18 h; TGF-beta stimulated, 500 pg/mL final; actives 1.2% (n = 410,000); AID 588855, 2011; further: potency means the concentration at half of the fitted maximal effect; on the % scale 0 is the no-effect control and ±100 the full control effect; nearly all actives have a fitted effect of over 65% in size
#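 Cell-based qHTS in HEPG2 carrying a CAGA-GFP Smad reporter; compounds added before 500 pg/mL final TGF-beta, 18 h incubation at 37 degrees C, GFP fluorescence quantified per cell by imaging cytometry.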
# TDP1 cell noCPT: qHTS for Inhibitors of human tyrosyl-DNA phosphodiesterase 1 (TDP1): qHTS in cells in absence of CPT; DT40 Tdp1-/- hTDP1 cells, no CPT, ATP luminescence, 48 h; Potency, µM (titrated, usually from 46.2 µM), for inactives: top-dose activity change, negative = growth inhibition, hits mostly inhibitors; actives 15% (n = 420,000); AID 686978, 2013; further: potency means the concentration at half of the fitted maximal effect; on the % scale 0 is the no-effect control and ±100 the full control effect; nearly all actives have a fitted effect of over 55% in size
#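 Cells were dispensed at 400 per well, compounds added by pin tool, plates incubated ≥48 hr at 37 °C, then CellTiter-Glo added for 30 min at room temperature before luminescence reading. Line: DT40 Tdp1-/- complemented with hTDP1; camptothecin omitted.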
# DT40 TDP1 CPT: qHTS for Inhibitors of human tyrosyl-DNA phosphodiesterase 1 (TDP1): qHTS in cells in presence of CPT. actives 12% (n = 420,000). Potency, µM (top dose mostly 46.2 µM), for inactives: at the highest dose activity change, negative = growth inhibition, most hits filed as inhibitors. chicken DT40 Tdp1-/-;hTDP1 cells + 20 nM CPT, ATP luminescence, 48 h. AID 686979, 2013; further: potency means the concentration at half of the fitted maximal effect; on the % scale 0 is the no-effect control and ±100 the full control effect; nearly all actives have a fitted effect of over 55% in size
#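 Cell growth measured by CellTiter-Glo luminescence after a minimum 48 h, 37 C compound exposure with 20 nM CPT in Tdp1-knockout DT40 cells stably expressing hTDP1, seeded 400/well; qHTS titration format.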
# IL1B secr inh: qHTS for Inhibitors of Inflammasome Signaling: IL-1-beta AlphaLISA Primary Screen; THP-1 LPS/ATP IL-1B secretion, AlphaLISA, 16 h; stronger effect = lower value; activity change, % at 57.5 µM; actives 4.7% (n = 360,000); in the data active means activity change below about -50%; inconclusive means mostly about -30% to -49%; further: on the % scale 0 is the no-effect control and ±100 the full control effect
#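 Secreted IL-1B measured by AlphaLISA bead assay after 16 h compound exposure of THP-1 cells; compounds (final up to 57.5 uM) added 1 h before LPS (250 ng/mL) and ATP (1.25 mM) stimulation; lower signal means less secretion.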
# ASM inhibitor: Inhibitors of Secretory Acid Sphingomyelinase (S-ASM): qHTS. placental ASM, HMU-PC fluorogenic substrate, 60 min. Potency, µM (doses to about 57.5 µM), without a hit: at the top dose activity change, negative = inhibition, hits mostly inhibitors. Sphingomyelin phosphodiesterase (Homo sapiens), P17405. actives 0.006% (n = 340,000). AID 504937, 2011; further: potency means the concentration at half of the fitted maximal effect
# Target sequence (P17405 47-631 limits assumed): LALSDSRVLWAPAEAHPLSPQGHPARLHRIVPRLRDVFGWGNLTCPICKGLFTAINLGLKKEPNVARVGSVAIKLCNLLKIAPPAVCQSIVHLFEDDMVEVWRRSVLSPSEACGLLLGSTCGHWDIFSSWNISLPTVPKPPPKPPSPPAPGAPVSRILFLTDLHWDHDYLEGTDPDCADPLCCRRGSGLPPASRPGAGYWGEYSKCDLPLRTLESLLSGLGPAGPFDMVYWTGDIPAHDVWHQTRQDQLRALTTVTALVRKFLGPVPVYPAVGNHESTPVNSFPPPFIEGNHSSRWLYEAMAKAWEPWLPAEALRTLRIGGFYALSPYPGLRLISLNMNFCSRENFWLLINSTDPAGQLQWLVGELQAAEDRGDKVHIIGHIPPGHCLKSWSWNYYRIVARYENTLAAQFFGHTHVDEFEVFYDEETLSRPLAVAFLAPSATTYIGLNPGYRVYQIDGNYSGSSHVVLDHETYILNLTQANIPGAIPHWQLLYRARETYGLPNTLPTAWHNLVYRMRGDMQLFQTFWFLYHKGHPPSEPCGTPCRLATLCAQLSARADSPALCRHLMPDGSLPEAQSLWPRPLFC
#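 Steps: dispense placental human ASM, pin compound, wait 10 min at room temperature, add HMU-PC0 substrate at 9 uM final, incubate 60 min at 37 °C, add stop solution raising pH to 10, read fluorescence.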
# * marks the source's active call; other numbers are inactive results; i = inactive; u = inconclusive; x = not tested or not shown. In the library only some 19% were active in any assay of this set; here they are far more common. Unless noted, the call rests on the fitted dose curve; in most records, active means well fitted curve in the direction sought with a large enough effect; inconclusive means small, poorly fitted or top-dose-only effect, or another doubt; inactive means no such curve, though single readings can be large; an effect the other way counts as inactive or inconclusive.
SMILES,HepG2 viability,TGFb inhibitor,TDP1 cell noCPT,DT40 TDP1 CPT,IL1B secr inh,ASM inhibitor
COc1ccc(NC(=O)C2CCCN(S(=O)(=O)c3cccs3)C2)cc1OC (stereo unspecified),-1.7%,-2.4%,u,u,-1.4,-0.6%
CCn1c(C2CC(=O)N(Cc3ccccc3)C2)nc2ccccc21 (stereo unspecified),-17.4%,-17.9%,-7.5%,-15.3%,-10.7,3.6%
Cc1ccc2cc(CCNS(=O)(=O)c3ccc(Cl)cc3)c(=O)[nH]c2c1C,-3.5%,10.7%,23.1µM*,20.6µM*,-78.7*,-8.2%
Cc1nn(C)c(Cl)c1C(=O)NC(C(=O)O)c1ccccc1 (stereo unspecified),-10.5%,-5.9%,-6.4%,1.7%,19.3,0.5%
Cc1nc2sccn2c1CN1CCOc2ccc(CN3CCN(c4ccc(F)cc4)CC3)cc2C1,x,x,2.59µM*,2.91µM*,x,x
O=C1Nc2ccccc2-n2nnnc2C1N1CCN(c2ccccn2)CC1 (stereo unspecified),x,x,-10.2%,0.1%,-0.6,x
O=C1OC[C@@H]2CCCN2C(=O)[C@@H](CC(=O)N(CCO)Cc2ccccc2)C/C=C\C[C@@H]1Cc1ccc(F)cc1,-13.7%,-4.4%,u,23.1µM*,u,4.8%
COc1ccc(-c2nnc(NC(=O)C3CCCN3S(=O)(=O)c3cccs3)o2)cc1 (stereo unspecified),-26.4%,0.0%,-26.6%,u,5.2,-1.9%
CCc1nc(SC)ncc1C(=O)N1CCN(c2cc(Cl)ccc2C)CC1,-29.9%,u,20.6µM*,u,x,x
O=C(Nc1ccc(F)c(F)c1)c1ccccc1,-18.4%,-0.8%,-15.7%,-16.2%,-19.1,0.3%
Cc1ccc(C)c(N2CCN(c3cnn(-c4nc5ccccc5s4)c(=O)c3Cl)CC2)c1,-1.3%,2.0%,9.2µM*,9.2µM*,-5.1,0.7%
Cc1cn([C@H]2C[C@H](O)[C@@H](CCC(=O)NCCCc3ccccc3)O2)c(=O)[nH]c1=O,3.5%,5.2%,11.2%,4.8%,-8.5,x
Cc1ccc(NCCC(=O)c2cccs2)cc1C,-21.3%,-25.3%,5.8µM*,4.61µM*,-21.8,10.3%
CC1(C(=O)Nc2cnc3ccccc3c2)CCN1Cc1ccccc1Cl (stereo unspecified),-44.8%,u,14.6µM*,16.4µM*,-11.9,x
Cc1nnc(C)n1/N=C/c1c(O)ccc2ccccc12,-4.1%,-6.1%,-19.5%,21.4%,19.4,21.6%
C[C@H]1CN([C@@H](C)CO)C(=O)CCCn2nncc2CO[C@@H]1CN(C)Cc1ccncc1,-42.7%,u,-2.8%,-24.9%,-23.5,x
Cc1ccccc1C(=O)Nc1cc(NC(=O)c2ccccc2C)cc(C(=O)O)c1,2.2%,22.2%,2.4%,-13.5%,-19.7,1.5%
Cc1cc(NC(=O)CSc2nc3cc(C(=O)NCCCOC(C)C)ccc3c(=O)n2Cc2ccco2)no1,2.3%,5.1%,u,18.4µM*,-17.8,7.5%
NC(=O)c1ccccc1NC(=O)Nc1cccc(Cl)c1,-6.4%,5.3%,u,11.6µM*,-0.7,-2.1%
CCCOc1ccc(-c2nc(SC)[nH]c(=O)c2C#N)cc1OC,-21.2%,-17.1%,u,u,x,x
CCn1c(N2CCN(S(=O)(=O)c3ccc(F)cc3)CC2)nc2ccccc21,-14.4%,-0.1%,14.6µM*,u,-58.9*,3.4%
O=C(CSc1nnnn1-c1ccc(F)cc1)c1ccc(O)c(O)c1,-16.7%,-12.1%,u,18.4µM*,37.4,-4.9%
Cc1cccc(N2CCN(C(c3ccccc3)c3nnc(-c4ccccc4Cl)o3)CC2)c1C (stereo unspecified),-16.5%,-6.5%,u,20.6µM*,x,x
O=C(Cc1ccc2c(c1)OCO2)NN=Cc1ccc([N+](=O)[O-])o1,-102.2%,10µM*,11.6µM*,u,-60.5*,-3.8%
CCCn1c(SCc2ccc(Cl)cc2)nc2c1c(=O)[nH]c(=O)n2C,11.5%,-18.7%,16.4µM*,u,-10.2,-14.7%
SMILES,HepG2 viability,TGFb inhibitor,TDP1 cell noCPT,DT40 TDP1 CPT,IL1B secr inh,ASM inhibitor
c1ccc(-c2csc(NNC3=NCCCCC3)n2)cc1,-30.8%,u,1.84µM*,2.06µM*,-13.4,4.5%
O=C(CN1CCN(S(=O)(=O)c2ccc(Cl)c(C(F)(F)F)c2)CC1)NC(=O)NC1CCCCC1,-4.2%,-21.1%,u,20.6µM*,-14.8,-0.2%
CC1CCN(C(=O)CSc2c(C(C)C)cnc3c2c(=O)n(C)c(=O)n3C)CC1,-9.9%,-11.6%,16.4µM*,25.9µM*,x,x
Cc1ccccc1NS(=O)(=O)c1ccc(C(=O)N2CCN(c3ccccc3O)CC2)cc1,3.7%,-4.4%,14.6µM*,11.6µM*,u,-0.6%
CCOc1cc(C(=O)Oc2cc(C)[nH]c(=O)c2[N+](=O)[O-])cc(OCC)c1OCC,-2.5%,-6.0%,-5.4%,-8.7%,2.5,-2.6%
O=[N+]([O-])c1cc(-c2nnc(Nc3ccc(O)cc3)c3ccccc23)ccc1N1CCOCC1,-8.8%,u,14.6µM*,16.4µM*,x,-11.8%
Cc1ccccc1Cn1c(CCCNC(=O)C2CCCCC2)nc2ccccc21,-17.0%,u,14.6µM*,18.4µM*,x,x
CCOC(=O)c1ccc2oc(=O)n(Cc3ccccc3)c2c1,-29.3%,-8.8%,-23.0%,-27.7%,x,x
N/C(=N\OC(=O)Cc1ccc([N+](=O)[O-])cc1)c1ccc([N+](=O)[O-])cc1,-7.4%,6.7%,u,-0.3%,-1.0,-2.8%
C=CC(=O)N=c1sc2ccccc2n1-c1ccccc1,4.47µM*,10µM*,2.59µM*,2.59µM*,-103.7*,-1.6%
O=C(CCn1nnnc1CN1CCOCC1)N1CCC(c2ccccc2F)C1 (stereo unspecified),3.5%,0.7%,12.2%,-14.9%,39.3,5.2%
CCCC1=[N+](CC(=O)c2ccc(Br)cc2)CCn2cccc21,20.8%,-0.6%,u,-0.4%,-10.8,6.2%
Cc1ccc(C(=O)COc2nc(C)nc3ccccc23)cc1,-2.6%,1.0%,-1.1%,-0.1%,25.5,-1.3%
CC(NC(=O)COC(=O)c1cccnc1Cl)C12CC3CC(CC(C3)C1)C2 (stereo unspecified),-4.1%,-13.5%,u,u,2.1,-5.8%
